# Most compounds without a hit are left out; they make up all but 1.9% or so of the library.
# ATG4B inh = blocks human ATG4B protease cleavage of LC3 substrate. Q9Y4P1. ATG4B cleavage of LC3-PLA2, NBD-HPC fluorescence, 1 h. inhibition, % at 8.33 µM. actives 0.51% (n = 340,000). AID 504462; in the data active = inhibition above about 40%
# Target sequence (Q9Y4P1 whole entry, looked up): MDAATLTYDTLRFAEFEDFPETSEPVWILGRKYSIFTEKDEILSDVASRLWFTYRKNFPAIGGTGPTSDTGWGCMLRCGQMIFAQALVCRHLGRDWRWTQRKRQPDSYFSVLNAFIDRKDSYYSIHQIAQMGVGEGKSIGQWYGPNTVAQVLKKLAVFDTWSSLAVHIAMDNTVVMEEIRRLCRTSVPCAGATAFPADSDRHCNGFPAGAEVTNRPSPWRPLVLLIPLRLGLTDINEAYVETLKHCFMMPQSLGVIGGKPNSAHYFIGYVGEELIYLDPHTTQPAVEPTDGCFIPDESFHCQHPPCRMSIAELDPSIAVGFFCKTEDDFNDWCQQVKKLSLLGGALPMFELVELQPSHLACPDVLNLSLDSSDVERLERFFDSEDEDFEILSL
# PP5 primary = PP5 (human) phosphatase inhibition. P53041. purified PP5c, OMFP substrate fluorescence. inhibition, % at 6.7 µM. actives 0.18% (n = 320,000);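 active = inhibition above the campaign's mean inhibition across all tested compounds plus 3 SD, cut at about 9.5% in these data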;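 note: 0% = DMSO only and 100% = 100 µM cantharidin control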
# Cardio protect = modulators protecting cardiomyocytes from myocardial damage. H9c2 cardiomyocytes, H2O2 injury protection, ATPLite, 2 h. actives 0.63% (n = 360,000). protection from H2O2 cell death, % at 20 µM;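 active = compounds giving at least 50% protection of heart cells from peroxide-induced death in the single-dose screen, raw or plate-pattern-corrected value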;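 note: 0% = DMSO wells with peroxide and 100% = DMSO wells without peroxide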
# PP1 counter = counter-screen for PP5 inhibitors: inhibitors of human PP1-alpha | purified PP1alpha, OMFP fluorescence | P62136 | inhibition, % at 6.7 µM | actives 0.9% (n = 320,000);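 active = inhibition above the mean inhibition of all tested compounds plus 3 SD, computed separately for each screening campaign, cut at about 15% in these data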
# PP5 conf = confirmation of human PP5 phosphatase inhibitors; shares compounds with PP5 primary; Purified PP5, fluorogenic phosphatase substrate, fluorescence; inhibition, % at 6.7 µM; actives 22% (n = 460); in the data active = inhibition above about 9.5%
# PP1 inh counter = inhibits human PP1 phosphatase in PP5 counter-screen | actives 4% (n = 460) | PP1 enzyme, fluorescent phosphatase substrate | shares compounds with PP5 primary | inhibition, % at 6.7 µM | AID 2355; in the data active = inhibition above about 16%
# Starred values were filed as active, the others as inactive; . = no result given.
SMILES,ATG4B inh,PP5 primary,Cardio protect,PP1 counter,PP5 conf,PP1 inh counter
CC(=O)Nc1ccc(S(=O)(=O)N2CCN(c3nc(NC4CCCC4)c4ccccc4n3)CC2)cc1,14.2,11.6*,-34.1,11.2,1.9,0.0
O=C1C(c2ccccc2)=[N+]([O-])c2ccccc21,-17.4,10.3*,-32.7,-3.3,36.0*,87.6*
Cn1cc(CNCCCn2ncc3ccccc32)c(-c2ccccc2F)n1,-8.0,16.0*,-8.0,-10.0,-3.8,-6.6
O=[N+]([O-])c1cccnc1N1CCC(c2cc(-c3cccc(C(F)(F)F)c3)n[nH]2)CC1,33.3,10.4*,-20.3,4.3,4.3,3.6
CCOC(=O)/C=C/C(=O)Nc1ccc(S(=O)(=O)Nc2c(C)cc(C)cc2C)cc1,-11.1,9.6*,-27.8,-4.2,2.9,4.8
CC1=C(C(=O)Nc2cc(-c3cccc(F)c3)[nH]n2)C2(CCCCC2)OC1=O,-10.0,10.2*,-4.5,4.1,14.6*,4.8
CCOc1ccc(C2Nc3cccc4cccc(c34)N2)cc1OC,30.4,1.0,7.0,-3.5,.,.
CCCCC1(C)NC(=O)N(CC(=O)Nc2ccc(Cl)cc2C)C1=O (centres undefined),0.1,.,6.1,.,.,.
Cc1ccccc1NC(=O)Nc1ccccc1C(=O)NCc1ccccc1,-3.3,17.4*,6.1,-0.5,-2.7,-1.8
Cc1ccc(C(=O)Oc2ccc(N3C(=O)CCC3=O)c(C)c2)cc1,0.7,-1.5,-14.2,-3.0,.,.
O=C(Nc1c(F)cc(F)cc1Br)c1cc(-c2ccccc2)on1,10.5,11.7*,-11.0,-3.3,-2.7,-1.5
Oc1ccc(/C=N/Nc2cc(N3CCCC3)nc(N3CCCC3)n2)cc1,-3.1,15.5*,-0.9,3.4,36.9*,13.7
CC(C)c1ccc(C(O)P(=O)(OCc2ccccc2)c2ccc(N(C)C)cc2)cc1 (centres undefined),0.8,9.7*,-3.6,2.5,5.0,6.1
COC(=O)c1ccc(C2C(C(=O)OCC(C)C)=C(C)N=C3SCCC(=O)N32)cc1 (centres undefined),-8.4,10.1*,6.5,1.1,-1.3,1.3
Cc1ccc(C)c(S(=O)(=O)N2CCN(C(=O)CCC(=O)NCc3ccc(Cl)cc3Cl)CC2)c1,5.0,.,2.3,.,.,.
CC(C)Oc1ccc(C(CC(=O)O)Cc2ccccc2)cc1 (centres undefined),4.5,-2.3,-1.6,0.4,.,.
COc1ccc(NC(=S)Nc2ccc3nsnc3c2)cc1,-7.6,11.9*,-7.9,3.0,47.4*,0.3
CCCNC1(C(N)=O)CCN(Cc2ccccc2)CC1,2.4,.,4.6,.,.,.
Cc1ccccc1OCC(O)Cn1c(Br)nc2c1c(=O)[nH]c(=O)n2C (centres undefined),2.3,-3.1,40.8,-3.6,.,.
Cc1cc(-c2csc(N)n2)c(C)n1C,10.1,2.1,-4.7,12.1,.,.
Cn1c(CO)cnc1S(=O)(=O)Cc1c(Cl)cccc1Cl,-3.6,-2.2,-3.5,-2.9,.,.
C=CCn1c(NC(=O)c2ccccc2Cl)c(C#N)c2nc3ccccc3nc21,-15.6,11.2*,-10.3,6.9,27.6*,4.2
Cc1ccc([N+](=O)[O-])cc1-c1ccc(/C=N/NC(=O)CN2CCOCC2)o1,6.1,12.0*,15.3,-0.5,-4.0,-6.9
CC(C)Cc1cc(CNC(=O)C2CCC(=O)N(Cc3cccc(C(F)(F)F)c3)C2)on1 (centres undefined),7.5,3.9,-3.1,-3.8,.,.
COC(=O)C1(C)NC(c2ccc(O)cc2)C2C(=O)N(c3ccc(F)cc3)C(=O)C21 (centres undefined),0.2,10.0*,1.1,-4.0,-7.4,-5.5
SMILES,ATG4B inh,PP5 primary,Cardio protect,PP1 counter,PP5 conf,PP1 inh counter
COC(=O)CCC(=O)OC1(C)C(=O)C=C2C=C(C3CC3)N(C3CCCC3)C=C2C1=O (centres undefined),0.7,11.5*,5.4,3.2,31.7*,7.4
COc1cc2c(cc1OC)CN(C(=O)CNS(=O)(=O)c1ccc(C)c(C)c1)CC2,-9.7,2.6,3.7,-2.1,.,.
Cc1ccc(C)c(NC(=O)c2cc([N+](=O)[O-])cc([N+](=O)[O-])c2)c1,-1.1,1.9,2.5,0.6,.,.
CC1=C(C(=O)OC(C)C)C2(O)C(=O)c3ccccc3C2(O)N1 (centres undefined),-7.0,11.8*,1.1,0.4,16.1*,-0.1
CCOc1ccc(OCCC(=O)N(CCC(C)C)c2c(N)n(Cc3ccccc3)c(=O)[nH]c2=O)cc1,-6.4,0.1,2.5,-5.6,.,.
O=C(Nc1ccc(Cl)cc1)N1CCCN(c2ccc(C(F)(F)F)cc2[N+](=O)[O-])CC1,-10.1,12.1*,-7.2,0.5,4.9,2.9
CCCCc1nnc(NC(=O)CCN2C(=O)C3CC=CCC3C2=O)s1 (centres undefined),6.3,-0.7,3.8,-4.1,.,.
Oc1cccc(/C=N/Nc2cc(N3CCCC3)nc(N3CCCC3)n2)c1,2.4,16.3*,-10.4,2.7,37.2*,10.1
CC(=O)c1ccc(S(=O)(=O)N2CCN(C(=O)c3cccc(S(=O)(=O)N4CC(C)OC(C)C4)c3)CC2)cc1 (centres undefined),-12.1,.,-10.3,.,.,.
N=c1c2c(-c3ccccc3)c(-c3ccccc3)oc2ncn1CCN1CCOCC1,-20.8,10.8*,28.2,6.8,-1.4,0.4
CC1CC1c1ccc(/C=C(\C#N)C(=O)Nc2ccc(Cl)cc2)o1 (centres undefined),-7.0,1.5,-12.9,4.8,.,.
O=C(Nc1nccs1)c1cc2sccc2n1Cc1ccc(F)cc1,11.7,10.1*,0.7,-1.5,-6.2,-0.6
O=C(C[C@@H]1C/C=C/CC[C@H](Cc2ccc(F)cc2)C(=O)OCCNC1=O)N[C@H](CO)Cc1ccccc1,-8.7,.,-5.9,.,.,.
COc1ccc(C(=O)c2nccc3cc(OC)c(OC)cc23)cc1OC,1.5,13.1*,8.3,2.5,48.0*,7.3
Cc1nc(SCc2c(F)cccc2Cl)n[nH]1,3.9,3.2,-2.8,-1.2,.,.
Cc1ccc(/C=N\Nc2nc3ccc(Cl)cc3[nH]2)o1,-4.3,3.0,-11.1,3.8,.,.
COc1ccc(C)cc1S(=O)(=O)N(CC(=O)NC1CCCC1)c1ccc(F)cc1,-3.1,-1.7,3.5,-4.9,.,.
COc1cccc(CN(C)CC(=O)NCc2ccc(F)cc2)c1OC,-7.4,12.1*,1.2,-9.2,-7.0,-4.7
O=C(O)c1ccccc1NS(=O)(=O)c1cccc(C(F)(F)F)c1,-11.0,3.1,6.7,3.6,.,.
O=C(NC(C(=O)N/N=C/c1ccccc1)c1n[nH]c(=O)c2ccccc12)c1ccccc1 (centres undefined),-20.7,-0.4,22.8,2.9,.,.
COc1ccc(C(C)C)cc1S(=O)(=O)N1CC(C)OC(C)C1 (centres undefined),-0.3,10.0*,-4.7,-6.0,-2.9,-2.6
O=C(Cn1cnc2scc(-c3ccccc3)c2c1=O)NCc1ccco1,-5.8,1.4,1.8,4.3,.,.
CN(C)S(=O)(=O)c1ccc(NC(=O)c2cc3ccccc3o2)cc1,-3.9,10.2*,2.4,4.1,-3.7,-2.4

# Compound activity (PubChem BioAssay)
